Source: PubChem BioAssay AID2762 (National Center for Advancing Translational Sciences (NCATS), 2010)
Results filed as inconclusive are left out. Unmarked numbers belong to inactive results. The source made the active and inactive calls. Calls come from the whole dose curve; as a rule, active = well fitted inhibition curve with a large enough effect; inconclusive = small, poorly fitted or top-dose-only effect, or effect the other way; inactive = no such curve, though single readings can be large or run the other way.

Target: Nuclear receptor ROR-gamma (Mus musculus) (UniProt P51450)
Assay: Concentration response confirmation assay for inhibitors of ROR gamma transcriptional activity
Details: Drosophila S2 Gal4-RORgamma UAS-luciferase, 20 h; series mostly up to 46.1 µM; activity change, negative = inhibition: at the top concentration
Excerpt: NIH Molecular Libraries Probe Production Network [MLPCN] NIH Chemical Genomics Center [NCGC] MLPCN Grant: R03 DA026211-01 Assay Provider: Dan Littman, New York University Assay Overview: The retinoic acid-related orphan receptor (ROR) gamma is a transcription factor that has a central role in the differentiation of Th17 cells, a subset of T helper cells that secrete the inflammatory cytokines IL-17, IL-17F, and IL-22. Th17 cells have been implicated in graft versus host disease, autoimmune disease and asthma. ROR gamma is induced in naive T helper cells in the presence of TGF-beta combined with IL-6, IL-21, or IL-23, and thereafter directs the expression of the Th17 lineage cytokines. To study the mechanism of action of ROR gamma, an insect cell-based assay was screened. This Drosophila Schneider cell line was stably transfected with two vectors: a gene expressing a fusion of the Gal4 DNA binding domain and ROR gamma transactivation domain under the control of the metallothionine promoter and a Photinus luciferase reporter regulated by the Gal4 binding site enhancer, UAS. […] Small molecule inhibitors of ROR gamma activity are detected by a decrease in luciferase reporter activity.
Assay Protocol Summary: For screening, 600 cells in 4 uL/well were dispensed into white solid 1536-well plates (Grenier) using a solenoid-based dispenser. Following transfer of 23 nL compound or DMSO vehicle by a pin tool, the plates were incubated 1 hr at ambient temperature, and 1 uL/well copper sulfate (700 uM final concentration) was added. The plates were centrifuged 15 s at 1000 RPM and incubated 20 hr at ambient temperature. After addition of 1.5 uL Photinus luciferase detection reagent, the plates were incubated 10 min at ambient temperature and then read by an ViewLux (Perkin Elmer) to detect luminescence. Keywords: NIH Roadmap, MLPCN, MLI, MLSMR, qHTS, NCGC, qHTS, nuclear hormone receptor, retinoic acid-related orphan receptor, ROR gamma

Sequence of Nuclear receptor ROR-gamma (Mus musculus) (P51450 whole entry, looked up): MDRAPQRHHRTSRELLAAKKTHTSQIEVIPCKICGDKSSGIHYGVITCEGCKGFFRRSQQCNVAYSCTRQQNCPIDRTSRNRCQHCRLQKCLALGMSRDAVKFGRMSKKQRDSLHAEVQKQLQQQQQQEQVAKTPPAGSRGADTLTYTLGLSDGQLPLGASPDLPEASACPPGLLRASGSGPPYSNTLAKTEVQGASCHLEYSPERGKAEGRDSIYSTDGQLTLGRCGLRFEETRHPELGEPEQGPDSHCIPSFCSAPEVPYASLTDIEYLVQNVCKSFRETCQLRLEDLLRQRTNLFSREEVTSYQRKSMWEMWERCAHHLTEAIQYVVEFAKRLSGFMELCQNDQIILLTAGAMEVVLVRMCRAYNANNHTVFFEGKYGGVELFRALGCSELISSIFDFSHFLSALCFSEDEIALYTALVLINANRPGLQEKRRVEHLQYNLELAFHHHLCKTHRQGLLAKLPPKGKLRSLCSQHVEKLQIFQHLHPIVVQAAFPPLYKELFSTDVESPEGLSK

Compound | Potency | activity change, negative = inhibition
CCOc1ncccc1C(=O)OCC(=O)Nc1ccc(-c2nc3ccc(C)cc3s2)cc1 | 0.396 µM (active) | –
CC(C)(C)S(=O)(=O)c1cnc2c(-c3ccsc3)cnn2c1N | 22.3 µM (active) | –
Cc1ccc(C)c(/C=N/n2cc(-c3ccccc3)[nH]c2=S)c1 | 0.791 µM (active) | –
CC(C)(C)S(=O)(=O)c1cnc2c(-c3ccc(Cl)cc3)cnn2c1N | 4.45 µM (active) | –
Cc1ccccc1NC(=O)CCN1CCN(C)CC1 | – | 8.95%
Cc1cc(C)c2[nH]c(C(=O)Nc3ccc4c(c3)OCO4)cc2c1 | 0.125 µM (active) | –
COc1ccc(C(C#N)N2N=C(C)CC2c2ccccc2)cc1 (stereo not given) | – | 7.28%
CCOC(=O)[C@@H]1[C@H]2COc3cc(OC)ccc3[C@@H]2N2C(=O)N(c3ccc(C)cc3)C(=O)[C@@]12C | 14.1 µM (active) | –
Oc1ccccc1-c1cc(-c2ccc3c(c2)OCCO3)n[nH]1 | 11.2 µM (active) | –
c1ccc(Cn2c(-c3ccccc3)c[n+]3c2SCCC3)cc1 | – | 22.7%
O=C(O)/C=C/C(=O)Nc1ccccc1SC(F)(F)F | – | 4.2%
CCN(CC(=O)NCCc1ccc(Cl)cc1)Cc1nc2ccccc2c(=O)[nH]1 | 12.5 µM (active) | –
Cc1ccc2nc(-c3ccc(NC(=O)COC(=O)c4ccc(=O)[nH]c4)cc3)sc2c1 | 1.41 µM (active) | –
O=C1CC(c2ccc(F)cc2)CC(O)=C1C1NCCc2ccccc21 (stereo not given) | – | 5.11%
CCOC(=O)Cc1ccc(NC(=O)c2ccc(C(C)(C)C)cc2)cc1 | – | 50.4%
CCOC(=O)c1ccc2nc(Nc3nc4ccc(F)cc4s3)sc2c1 | 5.6 µM (active) | –
COc1ccc(C(=O)Nc2nc3cc4c(cc3s2)OCCO4)c(OC)c1 | 0.0628 µM (active) | –
O=[N+]([O-])c1ccccc1/C=C/C=N/n1c(-c2ccc(Cl)cc2)n[nH]c1=S | – | 29.3%
O=C(NC(=S)Nc1nc(-c2ccccc2)cs1)c1cncc(Br)c1 | 3.15 µM (active) | –
O=C(O)c1ccc(/C=N/n2cc(-c3ccccc3)[nH]c2=S)cc1 | – | 11.8%

Compound | Potency | activity change, negative = inhibition
Cc1cc(NCc2ccccn2)n2ncc(-c3ccc(Cl)cc3)c2n1 | 0.199 µM (active) | –
O=C(NC(=S)Nc1nc(-c2ccc(Br)cc2)cs1)c1cccnc1 | – | -22.4%
C=C(C)c1cccc(C(C)(C)NC(=O)N2CCN(CC)CC2)c1 | – | -10.7%
Cc1ccc2nc(-c3ccc(NC(=O)COC(=O)c4ccc([N+](=O)[O-])o4)cc3)sc2c1 | 0.315 µM (active) | –
Cc1sc2ncnc(Sc3nnc4sc5ccccc5n34)c2c1C | – | -0.98%
COc1ccc(C(=O)/C=C/c2ccc(OC)cc2OC)c(O)c1 | 0.888 µM (active) | –
CCN1CCCc2cc(CN(CCN3CCOCC3)C(=S)Nc3ccc(C)cc3)ccc21 | 9.96 µM (active) | –
CCN(CC(=O)Nc1ccc2c(c1)CCC2)Cc1nc2ccccc2c(=O)[nH]1 | 8.88 µM (active) | –
CC(C)(C)S(=O)(=O)c1cnc2c(-c3ccc(F)cc3)cnn2c1N | 11.2 µM (active) | –
COC(=O)c1ccc(Oc2cc(C)nc(-n3nc(C)cc3C)n2)cc1 | 1.58 µM (active) | –
CCOC(=O)c1oc2cccc(OCC(O)CNC(C)C)c2c1C (stereo not given) | – | 16.8%
CCOC(=O)c1sc(NC(=O)c2ccc(S(=O)(=O)N(C)C)cc2)nc1C | 0.0791 µM (active) | –
COc1ccc2nc(N3C(=O)CNC3=S)sc2c1 | 1.99 µM (active) | –
COC(=O)c1ccc2nc(Nc3nc4ccc(F)cc4s3)sc2c1 | 0.315 µM (active) | –
CCN1C(=O)/C(=C/c2ccc(N3CCCC3)cc2)NC1=S | 6.28 µM (active) | –
COc1ccc(-c2cc(C(F)(F)F)nc(S(=O)(=O)CCCC(=O)Nc3cccnc3Cl)n2)cc1OC | 11.2 µM (active) | –
Cc1cc(C)c(S(=O)(=O)NCCn2ccc3ccccc32)c(C)c1 | – | -4.64%
COc1cccc2cc(-c3n[nH]c(=S)n3C)oc12 | 15.8 µM (active) | –
N=C1S/C(=C\c2ccco2)C(=O)N1c1nccs1 | 0.141 µM (active) | –
COc1ccc(C(=O)Nc2ccc(NC(=O)c3cccs3)cn2)cc1 | – | -1.79%
